Measured values taken from PubChem BioAssay AID1452 (National Center for Advancing Translational Sciences (NCATS), 2008).
About 190 (0.13%) of roughly 150,000 compounds were called active. Inconclusive results (about 2%) are left out. Calls follow the shape of the dose curve; as a rule, active = well fitted inhibition curve with a large enough effect; inconclusive = small, poorly fitted or top-dose-only effect; inactive = flat fitted curve, though single readings scatter. The list comes from a sample in which actives are over-represented; it also holds similar structures and randomly drawn compounds.

The molecules below were run against Polyunsaturated fatty acid lipoxygenase ALOX12 (Homo sapiens) (UniProt P18054) (assay: qHTS Assay for Inhibitors of 12-hLO (12-human lipoxygenase)). Conditions: purified 12-hLO, xylenol orange hydroperoxide absorbance; series mostly up to 57.1 µM.
Polyunsaturated fatty acid lipoxygenase ALOX12 (Homo sapiens), sequence (P18054 whole entry, looked up): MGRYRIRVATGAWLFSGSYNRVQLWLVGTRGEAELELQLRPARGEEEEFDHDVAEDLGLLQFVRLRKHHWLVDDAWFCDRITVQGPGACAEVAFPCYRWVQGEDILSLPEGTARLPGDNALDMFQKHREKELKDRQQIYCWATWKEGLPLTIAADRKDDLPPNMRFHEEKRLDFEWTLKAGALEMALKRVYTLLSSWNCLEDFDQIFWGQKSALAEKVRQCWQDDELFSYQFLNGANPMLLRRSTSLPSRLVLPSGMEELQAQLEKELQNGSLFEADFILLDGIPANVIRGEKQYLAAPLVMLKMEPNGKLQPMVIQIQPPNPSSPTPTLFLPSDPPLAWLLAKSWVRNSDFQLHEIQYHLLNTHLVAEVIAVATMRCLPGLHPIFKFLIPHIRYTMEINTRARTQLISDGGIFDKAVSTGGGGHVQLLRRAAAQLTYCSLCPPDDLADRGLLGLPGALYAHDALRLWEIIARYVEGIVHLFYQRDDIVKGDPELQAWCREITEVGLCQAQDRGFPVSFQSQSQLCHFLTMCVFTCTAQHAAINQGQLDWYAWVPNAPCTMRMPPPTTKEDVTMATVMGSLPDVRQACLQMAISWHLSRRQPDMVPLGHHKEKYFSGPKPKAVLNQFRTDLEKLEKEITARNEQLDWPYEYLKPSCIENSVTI
Excerpt: Assay Provider: Holman, T.R., University of California, Santa Cruz Screening Center PI: Austin, C.P. Screening Center: NIH Chemical Genomics Center [NCGC] Human lipoxygenase 12hLO is a member of the closely related lipoxygenase family of enzymes which catalyze the site-specific oxidation of arachidonic acid to various hormone precursor molecules and as such is a candidate for drug development in a variety of disease areas, such as cancer and inflammation. Inhibition of 12hLO activity was screened by utilizing arachidonic acid as a substrate. The extent of hydroperoxide product formation was measured by a secondary chromogenic reaction in which xylenol orange (XO, Sigma-Aldrich, cat. number 39,818-7) reacts with the ferric ions produced from the reaction between the hydroperoxide and ferrous ions. The Fe(III)-XO complex is characterized with red-shifted absorbance at 560 nm. A purified preparation of human 12hLO was supplied by Professor Ted Holman, University of California, Santa Cruz.
Assay Protocol: Buffer: 25 mM Hepes pH 7.0, 0.01% Triton X-100. Reagents/Controls: Buffer in columns 3 and 4 as negative control (no enzyme). Substrate solution: 40 uM arachidonic acid (Sigma-Aldrich, St. Louis, MO) final concentration dispensed throughout the plate. Enzyme: 150 nM 12hLO final concentration in columns 1, 2, 5-48. Column 1 is neutral (100% activity). Column 2 contained pin-transferred titration of NDGA (nordihidroguaiaretic acid, Sigma-Aldrich, N 5023, top concentration 20 mM in DMSO, then 1:3 dilution in duplicate). (Dilution factor: 23 nL into 4 uL.) Chromogenic detection reagent (divalent iron/xylenol orange, Fe-XO): 200 uM xylenol orange plus 300 uM ferrous ammonium sulfate prepared freshly in 50 mM sulfuric acid. Assay Steps: Three uL of enzyme were dispensed to 1536-well Greiner black clear bottom plates. Compounds and controls (23 nL) were transferred via Kalypsys PinTool. The plates were incubated for 15 min at room temperature, and then 1 uL of substrate solution was added to start the reaction. After room temperature incubation for 30 minutes, 4 uL of Fe-XO solution was added to each well and the plates were incubated for 30 min. The absorbance at 405 and 573 nm were measured using ViewLux (Perkin-Elmer) High-throughput CCD imager and absorbance protocol settings. The 573-to-405 absorbance ratio was used to compute reaction progress.
% is scaled to controls: 0 for no effect and ±100 for the full control effect; potency is read from the fitted curve at half-maximal effect.
Also: nearly all actives have a fitted effect of over 55% in size.

Activity change, negative = inhibition, inactive:
O=C(O)c1ccc(N=NN2CCOCC2)cc1, COC(=O)CC1c2ccccc2C(Cc2ccc(OC)cc2)=C(C)N1C(=O)OC (configuration not stated) 2.48% [at 11.4 µM], CC[C@@]12C=C(/C=C/c3ccccc3)[C@](CC)(C1)[C@H](c1ccccc1)CC2=O, CCCCC/C=C\C[C@H](O)/C=C/C=C/C=C/[C@@H](O)CCCC(=O)O, O=C1OCCN1C(=O)[C@H]1[C@H](c2ccc(F)cc2)C(c2ccccc2)=NN1c1ccc(Br)cc1 -8.73% [at 0.00818 µM], CCOc1ccc2nc(C(=O)N3CCCC(C)C3)sc2c1 (configuration not stated), CCCCCCCC1=Cc2ccc(F)cc2C(C(C(=O)OC)C(=O)OC)N1C(=O)OC (configuration not stated) 0.612% [at 11.4 µM], CCOC(=O)c1c(NC(=O)C2(C)Cc3ccccc3C(=O)O2)sc2c1CCCC2 (configuration not stated), CCCCCCCC[C@@H](O)/C=C/C=C/C=C\[C@@H](O)CCCC(=O)O, Cc1ccccc1NC(=S)Nc1cccc([N+](=O)[O-])c1, Cc1ccc(C2=NN(C(=O)CSc3nc(N)cc(N)n3)C(c3ccco3)C2)cc1 (configuration not stated), O=C(OC1CCOC1=O)c1cccc(S(=O)(=O)Nc2ccc(F)cc2)c1 (configuration not stated), CCCCC/C=C\C/C=C\CCCCCCCCCC(=O)NCC(=O)O, COc1ccc(/C=C/C(=O)OCC(=O)Nc2cccc(Oc3ccccc3)c2)c(OC)c1, COc1ccc(-c2c(C)cc3oc(=O)cc(-c4ccccc4)c3c2C)cc1C=O -1.15% [at 0.00818 µM], CCc1nnc(NC(=O)/C=C/c2ccc(C)o2)s1, Cc1cc2oc(=O)cc(-c3ccccc3)c2c(C)c1-c1ccc(OC(F)(F)F)cc1 -2.23% [at 0.00818 µM], Cc1cc2oc(=O)cc(-c3ccccc3)c2c(C)c1/C=C/c1ccc(F)cc1 -3.71% [at 0.00818 µM], COc1ccc([N+](=O)[O-])cc1NC(=O)C(C)OC(=O)C1c2ccccc2Oc2ccccc21 (configuration not stated), CCN(/N=C/c1ccccc1)c1cc(=O)n(C)c(=O)[nH]1, O=C(Cc1ccccc1)NC(=S)Nc1ccc(N2CCCCC2)cc1, O=C(NCc1cccs1)c1ccc(Br)o1, COC(=O)C1=C(C(=O)OC)[C@@H]2N(C)c3ccccc3[C@@]23C[C@@H](C(=O)OC)N(S(=O)(=O)c2cccs2)C3=N1 -1.35% [at 11.4 µM], O=C(CSC1CC(=O)N(CCc2ccccc2)C1=O)Nc1ccc(Cl)cc1 (configuration not stated), COc1ccc(-c2c(C)cc3oc(=O)cc(-c4ccccc4)c3c2C)cc1OC -1.07% [at 0.00818 µM], O=C(CSc1ccccc1)Nc1nnc(/C=C/c2ccccc2)s1, C/C(CC(=O)NC(C)(C)C)=N\NC(=O)c1ccco1, COc1cccc(-c2cc(=O)c3cc(NC(=O)c4ccc(C)cc4)ccc3[nH]2)c1 0.685% [at 0.00818 µM], O=C(CN1CCN(c2ccc(O)cc2)CC1)NC1CCCc2ccccc21 (configuration not stated), CCOC(=O)c1c(NC(=O)Cn2nc(C(F)(F)F)cc2C)sc2c1CCC2, COC(=O)Cc1ccc(NC(=S)NCc2ccc(Cl)cc2)cc1, COc1ccc(CCNC(=O)/C(C#N)=C2\N=C(NC(=O)c3cccs3)c3ccccc32)cc1, Cc1ccc(C(=O)COC(=O)CCN2C(=O)C3C4CC(C(Br)C4Br)C3C2=O)cc1 (configuration not stated), C=CC1=C2C=C(C3CC3)N(CC(C)C)C=C2C(=O)C(C)(OC(=O)c2ccco2)C1=O (configuration not stated) 0.586% [at 11.4 µM], COc1cc(OC)c2c(-c3cccc(-c4cccc(N)c4)c3)cc(=O)oc2c1 -1.39% [at 0.00818 µM], CC1(OC(=O)c2ccc(Cl)nc2)C(=O)Cc2cc(-c3ccsc3)ncc2C1=O (configuration not stated) -0.498% [at 11.4 µM], Cc1ccc(S(=O)(=O)N(Cc2ccc(Cl)cc2)c2ccccc2C(=O)NCc2cccnc2)cc1, C=CCn1c2ccccc2c2nnc(SCc3[nH]c(=O)[nH]c3C(=O)CCCCC(=O)OCC)nc21, COc1ccc(-c2nc(-c3ccccc3)oc2Nc2ccc3ccccc3c2)cc1, Cc1cccc(N2CCN(C(=O)/C=C/c3ccco3)CC2)c1C, CCCCOc1ccc(C(=O)N/C(=C/C=C/c2ccccc2)C(=O)N2CCOCC2)cc1, CC(C)C(C)(C#N)NC(=O)CSc1nc2scc(-c3ccccc3)c2c(=O)[nH]1 (configuration not stated), CCOC(=O)C1C/C(=C\C(C)=O)c2cccc(C(F)(F)F)c2O1 (configuration not stated) -1.22% [at 0.00818 µM], Cn1cccc1/C=C1\SC(=S)N(NC(=O)c2ccc(Cl)cc2)C1=O, COc1cc(NC(=O)Nc2ccc(C)cc2)cc([N+](=O)[O-])c1, COc1ccc(-c2nc3c(c4c2C[C@H](c2ccccc2)OC4)CN(C(=O)c2cccnc2)CC3)c(C)c1 1.97% [at 11.4 µM], Brc1ccc(C2=NCCC(c3ccccc3)O2)cc1 (configuration not stated) 0.263% [at 0.00818 µM], COc1ccc(C2NC(=S)NC3=C2CCc2ccccc23)cc1OC (configuration not stated), CCCN=C1NC(=O)C(CC(=O)NCCc2ccc(OC)c(OC)c2)S1 (configuration not stated), CC(NC(=O)CCC(=O)N1CCN(S(=O)(=O)c2ccc(Cl)cc2)CC1)c1ccccc1 (configuration not stated), C=CCN(c1ccc(C(=O)Nc2cc(C)cc(C)c2)cc1)S(C)(=O)=O, COc1cccc(C(=O)Nc2cc3c(cc2Br)OCCCO3)c1, NC(=O)C[C@@H]1NC(=O)CNC(=O)c2cc([N+](=O)[O-])cc(I)c2NCCC(C(N)=O)NC1=O (some centres not stated), CCOC(=O)c1ccccc1N1C(=O)C2Sc3[nH]c(=O)sc3C(/C=C/c3ccccc3)C2C1=O (configuration not stated), CCCc1cc(-c2n[nH]c(=S)n2Cc2ccccc2)cs1, COc1cc2c(cc1NC(=O)COC(=O)/C=C/c1ccccc1)oc1ccccc12, O=C1OCCN1C(=O)[C@H]1[C@H](c2ccc(Cl)cc2)C(c2cccc(Cl)c2)=NN1c1ccc(Br)cc1 -6.33% [at 0.00818 µM], CCOc1cc(/C=N/NC(=O)OC)ccc1OCCSc1ccc(Cl)cc1, O=C(COC(=O)c1c2c(nc3ccccc13)/C(=C\c1cccs1)CCC2)Nc1ccccc1Cl, Cc1ccc(S(=O)(=O)Nc2nc(C)cc(N/N=C/c3ccc(O)cc3)n2)cc1, CCCCCCCC[n+]1cccc(C(=O)N2c3c(nc(N)[nH]c3=O)NC(C)C2C)c1 (configuration not stated), CCCCCCCC/C=C\CCCCCCCC(=O)NCC(=O)O, CC(=O)c1c(O)cc2n(c1=O)-c1ccc(Cl)cc1C2(C)C, CC1=C(C(=O)Nc2cc(C)ccn2)C(c2cnn(C)c2)C2=C(CC(c3ccccc3)CC2=O)N1 (configuration not stated), CC(=O)c1ccc(NC(=S)NC(=O)CC(C)C)cc1, COc1cc(OC)c2c(c1)OC(=O)CC2c1cc(OC)c(OC)c(OC)c1 (configuration not stated) -5.58% [at 0.00818 µM], N#Cc1ccsc1NC(=O)CN1CCN(S(=O)(=O)c2cc(Cl)ccc2Cl)CC1, CN(C(=O)CSc1nnc(-c2n[nH]c3ccccc23)o1)c1ccccc1, COc1cc(CCC(=O)OCC(=O)Nc2cccc(S(N)(=O)=O)c2)cc(OC)c1OC, COc1ccc2c(-c3ccccc3)cc(SCC(=O)N(C)C3CCS(=O)(=O)C3)nc2c1 (configuration not stated), Cc1c(/C=N/N2C(=O)C3C4C=CC(C4)C3C2=O)c2ccccc2n1C (configuration not stated), C=C1c2cccc(OC)c2O[C@H](C(=O)OCC)[C@@H]1CCCCCC -4.96% [at 0.00818 µM], CC(=O)NNC1=Nc2ccccc2N(C)C(C)C1 (configuration not stated), Cc1nn(-c2ccccc2)c(C)c1/C=N/NC(=O)CSc1nc2ccccc2c(=O)n1-c1ccccc1, COc1ccc(C(=O)COC(=O)c2ccc3ccccc3n2)cc1, Cc1ccccc1C(CC(=O)c1cccs1)C(C#N)C#N (configuration not stated), O=C(/C=C/c1ccc([N+](=O)[O-])cc1)NCCSCc1ccco1, O=[N+]([O-])c1ccccc1SNc1ccccn1, c1ccc(C2=Nc3cccc4cccc(c34)N2)cc1, COCCN1C(=O)N[C@@H](CCc2ccccc2)[C@H](C(C)=O)[C@H]1C 1.29% [at 11.4 µM], COc1cccc(NC(=S)NCCCN2CCOCC2)c1, Cc1cccc([C@H]2[C@@H]3C=CC[C@@H](C)[C@@H]3C(=O)N2Cc2ccccc2)c1 -6.11% [at 0.00818 µM], Cc1nc2ccccc2c(=O)n1CCCn1ccnc1, COC(=O)c1c(NC(=O)COC(=O)[C@@H](NS(=O)(=O)c2ccccc2)C(C)C)sc2c1CCC2, Cc1ccnc(N2CCC(C(=O)NC3CCCCCC3)CC2)n1, O=C(COC(=O)[C@H](Cc1ccccc1)NC(=O)c1cccs1)Nc1cc(F)ccc1F, COc1ccc(-n2c(C)cc(C(=O)COC(=O)c3cc(OC)c(OC)cc3NC(=O)c3cccs3)c2C)cc1, C[C@@H]1C(c2ccc(F)cc2)=NN(c2ccc(Br)cc2)[C@H]1C(=O)N1CCOC1=O -4.22% [at 0.00818 µM], COC(=O)CCCC1=CC2=CC(=O)C(C)(OC(=O)c3cccs3)C(=O)C2=CN1c1ccc(CO)cc1 (configuration not stated) -2.32% [at 11.4 µM], CC(=O)c1c(C)[nH]c(C(=O)OCC(=O)Nc2cc(S(=O)(=O)N3CCCCC3)ccc2C)c1C, COc1ccc(-c2nnc(SCc3cccnc3)o2)cc1, C=CCN1c2ccccc2[C@]23C[C@@H](C(=O)OC)N(S(=O)(=O)c4ccc([N+](=O)[O-])cc4)C2=NC(C(=O)OC)=C(C(=O)OC)[C@H]13 -1.48% [at 11.4 µM], CCOC(=O)C1=C(C(=O)OCC)C(C(=O)OCC)N(S(=O)(=O)C(F)(F)F)c2ccccc21 (configuration not stated) -4.37% [at 0.00818 µM], O=C(Nc1ccc(N2C(=O)c3cccc4cccc(c34)C2=O)cc1)c1ccc(N2CCCCC2)c([N+](=O)[O-])c1

Potency, active:
Cc1ccnc(-n2sc3ccccc3c2=O)n1 12.6 µM, COc1cc(NS(=O)(=O)c2ccc(N/C=C(\C=O)c3nc4cc(Cl)ccc4o3)cc2)nc(OC)n1 15.8 µM, S=C(NCc1ccc(Cl)cc1)NC12CC3CC(CC(C3)C1)C2 22.4 µM
